From PubChem BioAssay AID652104 (National Center for Advancing Translational Sciences (NCATS), 2013)
In all, about 410,000 compounds went through this assay and about 7,200 (1.8%) were called active. About 7% were inconclusive and are not listed. Calls come from the whole dose curve; as a rule, active = well fitted activation curve with a large enough effect; inconclusive = small, poorly fitted or top-dose-only effect, or another doubt; inactive = no such curve, though single readings can be large or run the other way. Many of the other results were omitted from the sample, so actives are more common in it than they were.

Assay: qHTS of TDP-43 Inhibitors; note: nearly all actives have a fitted effect of over 50% in size; for growth rescue (activation): % of control where 0% means no effect
Settings: TDP-43 expressing yeast growth rescue, BacTiter-Glo, 24 h; series mostly up to 46.1 µM; growth rescue (activation): at the top concentration
In short: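 Readout is BacTiter-Glo luminescence of cell growth, so inhibitors register as activators. TDP-43-expressing yeast at OD600=0.02 in galactose medium, after raffinose pregrowth to mid-log, were incubated with compound for 24 hr at 30 deg C.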
Potency is the fitted concentration of half-maximal effect.

Compound | growth rescue (activation) | Potency
Cc1c(NC(=O)Cc2ccccc2)cccc1-c1nc2cccnc2s1 | 22.3% (inactive) | –
CCc1cnc2c(c1SCC(=O)N1CCC(C)CC1)c(=O)n(C)c(=O)n2C | 11.7% (inactive) | –
COCc1nc2ccccc2n1Cc1ccccc1Br | – | 20 µM (active)
Cc1ccccc1C(=O)OC1OC(=O)C(Cl)=C1Nc1ccccc1 (stereo not given) | – | 22.4 µM (active)
Cc1cccc(NC(=O)Cn2nc(-c3ccc(Cl)cc3)c3ccccc3c2=O)c1 | 21.9% (inactive) | –
CCNC(=O)c1cnn(-c2ccccc2)c1-c1ccccc1 | 11.8% (inactive) | –
Cc1ccc(-c2ccc(CCC(=O)O)n2-c2ccc(C(N)=O)cc2)cc1 | 24.7% (inactive) | –
N/C(Cc1ccc([N+](=O)[O-])cc1)=N\OC(=O)COc1ccc2ccccc2c1 | 14.2% (inactive) | –
COc1ccc(Nc2ncc3c(n2)CCN(C(=O)OC(C)(C)C)C3)cc1 | – | 14.1 µM (active)
COc1ccc2c(c1)C(c1cccs1)=NNC(c1cccnc1)=N2 | -15% [at 9.22 µM] (inactive) | –
Cc1nc2nc3c(cn2n1)C(=O)CC(c1ccccc1)C3 (stereo not given) | 13.9% (inactive) | –
CC(C)CC(=O)N/C(N)=N/c1nc2ccccc2s1 | – | 15.8 µM (active)
Cn1nc(-c2ccc(Cl)cc2)c2cc(C(=O)NCc3ccco3)sc21 | 19.9% (inactive) | –
COc1ccc(OC)c(CCNC(=O)CCCn2c(=O)c3cccn3c3cccnc32)c1 | 9.05% (inactive) | –
CCOc1cc(CNC(=O)c2sc3ncnc(N(C)C4CCCCC4)c3c2C)ccc1OC | 0% (inactive) | –
COc1ccc(CN2CN(C3CCCC3)CSC2=S)cc1 | – | 15.8 µM (active)
Cn1c(=O)n(Cc2c(F)cccc2Cl)c(=O)c2c1nc1n2CCN1c1ccc(F)cc1 | 9.24% (inactive) | –
CNC(=O)c1ccc(-c2nc(CN3CCc4ccccc43)c(C)o2)cc1 | – | 10 µM (active)
CN1CCN(Cc2c(C(=O)N3CCc4ccccc4C3)nc3ccc(Cl)cn23)CC1 | 5.77% (inactive) | –
Cc1ccc2oc(=O)c3cnn(CC(=O)N4CCN(c5cccc(Cl)c5)CC4)c3c2c1 | 17.5% (inactive) | –
CCCC12CN3CC(C)(CN(C1)C3c1ccccc1Cl)C2=O (stereo not given) | 11.8% (inactive) | –
O=C(Oc1ccc(Br)cc1C(=S)N1CCOCC1)c1cccc([N+](=O)[O-])c1 | 11% (inactive) | –
CCOC(=O)c1cnc(SCC(=O)Nc2ccccc2C(=O)OC)nc1N | – | 22.4 µM (active)
O=C(c1cc(-c2ccc(O)cc2)on1)N1CCCc2ccccc21 | – | 12.6 µM (active)
COc1ccccc1N1CCN(S(=O)(=O)CCNC(=O)COc2ccc(F)cc2)CC1 | 5.6% (inactive) | –

Compound | growth rescue (activation) | Potency
CCCCN1C(=O)c2[nH]nc(-c3ccccc3O)c2C1c1cccc(OCc2ccccc2)c1 (stereo not given) | 0% (inactive) | –
CC(NC(=O)c1cc2c(=O)n3ccccc3nc2n(C(C)C)c1=N)c1ccccc1 (stereo not given) | 9.02% (inactive) | –
Cc1ccccc1-n1c(=O)c2ccccc2n(Cc2ccc(F)cc2)c1=O | 0% (inactive) | –
O=C(Nc1ccc2nc(SCCOc3ccccc3)sc2c1)c1ccco1 | -2.18% (inactive) | –
CC1=C[C@H]2Cc3cc(C)cc(C)c3S(=O)(=O)[C@@H]2C=C1 | – | 15.8 µM (active)
Oc1ccc(-c2nncn2-c2ccccc2)cc1 | 7.88% (inactive) | –
CC1(C(=O)NCc2ccc(F)c(F)c2)Cc2c(-c3ccc4c(c3)OCO4)ccnc2O1 (stereo not given) | – | 35.5 µM (active)
O=C(CCNC(=O)c1ccc(Cl)cc1)NC1CCCc2ccccc21 (stereo not given) | 15.6% (inactive) | –
O=C(NCC1CCCO1)c1cc2c([nH]c3ccccc32)c(-c2ccc(F)cc2)n1 (stereo not given) | 0% (inactive) | –
COc1ccc([N+](=O)[O-])cc1NC(=O)COC(=O)/C=C/c1ccco1 | 9.61% (inactive) | –
O=C(CN1C(=O)COc2ccc(S(=O)(=O)N3CCOCC3)cc21)N1CCN(c2cccc(Cl)c2)CC1 | 12.5% (inactive) | –
Cc1c(Cl)cccc1NC(=O)C1CCCN(C(=O)c2cnn(-c3ccccc3)c2-n2cccc2)C1 (stereo not given) | 0.375% (inactive) | –
CCc1nc2nc(C)cc(Nc3ccc(F)c(Cl)c3)n2n1 | 24.6% (inactive) | –
O=C(NCCc1ccccc1)c1ccc2c(c1)N(Cc1ccccc1)C(=O)c1ccccc1S2(=O)=O | 26.3% (inactive) | –
O=C(CCSc1ccccc1)NCCSc1ccccn1 | 0% (inactive) | –
CCn1nccc1C(=O)Nc1ccc(S(=O)(=O)NC23CC4CC(CC(C4)C2)C3)cc1 | -9.71% (inactive) | –
CN1CCN(C2(CNC(=O)COc3ccc(C(C)(C)C)cc3)CCCCC2)CC1 | 4.73% (inactive) | –
CCOC(=O)c1cc2c(ccn2C)n1CC(=O)N1CCC(C)CC1 | – | 35.5 µM (active)
Cc1ccc(-c2noc(-c3nnn(-c4cccc(C(F)(F)F)c4)c3N)n2)cc1 | 13.2% (inactive) | –
Cc1ccc(C(=O)Nc2c(C(=O)NC(C)(C)C)oc3ccccc23)cc1 | 14.8% (inactive) | –
CCOC(=O)c1ccc(NC(=O)CSc2nc3c([nH]c4ccccc43)c(=O)n2C)cc1 | 14.3% (inactive) | –
CCc1cc2c(NC3CCCC3)ncnc2s1 | – | 12.6 µM (active)
Cn1c(=O)c2c(-c3ccccc3Br)n(Cc3ccccc3)cc2n(C)c1=O | – | 22.4 µM (active)
Cc1cccc(N2CCN(S(=O)(=O)c3ccc4[nH]c5c(c4c3)CCCCC5)CC2)c1C | -17.8% (inactive) | –
Cc1cccc(N2CCN(C(=O)c3oc(=O)c4ccccc4c3-c3ccccc3)CC2)c1C | 0% (inactive) | –

Compound | growth rescue (activation) | Potency
CCN(CC)S(=O)(=O)c1ccc2c(c1)N(CC(=O)NCc1ccccc1)C(=O)CS2 | 7.04% (inactive) | –
COc1cc2nc(NCC(C)c3ccccc3)n3nc(-c4ccccc4)nc3c2cc1OC (stereo not given) | -5.52% (inactive) | –
CCOC(=O)c1ccc(N2C(=O)CC(N3CCN(C(=O)c4ccccc4)CC3)C2=O)cc1 (stereo not given) | 10.1% (inactive) | –
Cc1ccc(CN2CCC(CNC(=O)c3cnn(-c4ccccc4Cl)c3C3CCN(C(=O)OC(C)(C)C)CC3)CC2)cc1 | 0% (inactive) | –
Cc1ccc(S(=O)(=O)n2nc(-c3ccc(Cl)cc3)nc2NCc2ccccc2)cc1 | -3.27% (inactive) | –
Cn1cc(S(=O)(=O)NC(c2ccccc2)c2ccccc2)c(=O)n(C)c1=O | -11.6% (inactive) | –
COc1ccc(C(=O)NCC2CCCCC2)cc1S(=O)(=O)N1CCCC1 | 4.93% (inactive) | –
COc1ccc(C2=NC(c3ccncc3)=Nc3ccc(Br)cc3N2)cc1 | -1.4% (inactive) | –
CCSc1ncc(Cl)c(C(=O)Nc2c(C(=O)c3ccccc3)oc3ccccc23)n1 | 2.95% (inactive) | –
O=C(CN1CCSc2ccccc21)N1CCN(c2ccccc2)CC1 | 29.6% (inactive) | –
CCC(C)N(C(=O)CSc1ncnc2c1cnn2-c1ccccc1)C1CCS(=O)(=O)C1 (stereo not given) | 21.9% (inactive) | –
COc1ccc(-c2cc(C(F)(F)F)nc(S(C)(=O)=O)n2)cc1OC | – | 10 µM (active)
Cc1nnc(NCc2ccccc2)c2c1nnn2Cc1ccc(F)cc1 | 0% (inactive) | –
CC(C)Sc1oc(-c2cccs2)nc1S(=O)(=O)c1ccc(Cl)cc1 | 3.2% (inactive) | –
COc1cccc(CNc2nccn(-c3ccc(OC)c(OC)c3)c2=O)c1 | 15.3% (inactive) | –
CCC(=O)Nc1cccc(-c2nc3cc(C)ccc3o2)c1 | – | 14.1 µM (active)
CC(=O)c1ccc(NC(=O)CCc2nc(-c3ccc(C)cc3)no2)cc1 | 14.4% (inactive) | –
CCCCCn1c(=O)[nH]c2cc(C(=O)NCCN(C)CCCC)ccc2c1=O | 20.9% (inactive) | –
COc1ccc(OC)c(CNC(=O)c2c3c(nc4ccccc24)C(=O)N(C2CCCCC2)C3)c1 | 2.95% (inactive) | –
CCN(C(=O)CSc1ncnc2c1cnn2-c1ccccc1)C1CCS(=O)(=O)C1 (stereo not given) | -4.49% (inactive) | –
O=C(CC1Oc2ccccc2NC1=O)NCc1ccc(F)cc1 (stereo not given) | -2.06% (inactive) | –
COc1ccc(CNC(=O)c2cc3c(=O)[nH]c4ccccc4c3s2)cc1 | 9.68% (inactive) | –
O=C(COC(=O)/C=C/c1cccc(Cl)c1)NCc1cccs1 | – | 20 µM (active)
COc1ccc(NC(=O)C2Cc3c(-c4ccc(Cl)cc4)ccnc3O2)cc1 (stereo not given) | – | 14.1 µM (active)
Cc1ccn2c(Nc3ccc4c(c3)OCCO4)c(-c3ccc(C)s3)nc2c1 | -8.94% (inactive) | –

Compound | growth rescue (activation) | Potency
CCOc1cc2[nH]c(=O)n(Cc3ccc(C(=O)NCCN(CC)CC)cc3)c(=O)c2cc1OCC | 25.5% [at 9.22 µM] (inactive) | –
Cc1ccc(-n2ncc3c(=O)n(Cc4cccc(C(F)(F)F)c4)cnc32)cc1C | 22.9% (inactive) | –
COc1ccccc1N1CCN(/N=C\C(Br)=C\c2ccccc2)CC1 | – | 11.2 µM (active)
CO/N=C(\N)c1ccc([N+](=O)[O-])cc1 | 14.3% (inactive) | –
CCc1ccc(NC(=O)CCS(=O)(=O)c2cc3c(cc2Cl)NC(=O)CO3)cc1 | 5.16% (inactive) | –
CSc1cccc(NC(=O)CSc2ccccc2)c1 | – | 14.1 µM (active)
Oc1ccc(-c2[nH]ncc2-c2nc3ccccc3s2)c(O)c1 | 18.5% (inactive) | –
O=C(Nc1cc(C(F)(F)F)ccc1Cl)c1ccc2c(c1)CCN2S(=O)(=O)c1ccccc1 | 0.492% (inactive) | –
CC(C)(C)c1ccc(S(=O)(=O)N2CCN(C(=O)c3cc(-c4ccc(Br)cc4)n[nH]3)CC2)cc1 | 10.9% (inactive) | –
O=S(=O)(Nc1ccc(OC(F)(F)F)cc1)c1cccc2nonc12 | – | 11.2 µM (active)
Cc1ccc(Cn2c(=O)n(CCCC(=O)NCc3ccccc3Cl)c(=O)c3ccccc32)cc1 | -11.2% (inactive) | –
CCOc1c(Br)cc(/C=C2\C(=O)N(CCC#N)N=C2C)cc1OC | -3.23% (inactive) | –
CCOC(=O)c1ccc(NC(=O)Cn2c(=O)cc(C)c3c(C)nn(-c4cccc(F)c4)c32)cc1 | -3.59% (inactive) | –
Cc1cccc(C(=O)Nc2ccc(-c3nc4ccccc4s3)c(C)c2)c1 | 29.6% (inactive) | –
CC(C)C1Cc2[nH][nH]c(=O)c2C(c2ccc(Cl)cc2)O1 (stereo not given) | – | 20 µM (active)
CCc1nn(CC(=O)Nc2cc(C)cc(C)c2)c(=O)c2cc3sccc3n12 | 4.62% (inactive) | –
Cc1nnc(SCc2cc(=O)c3cc(F)ccc3[nH]2)n1C | 13.1% (inactive) | –
O=C1Nc2ccc([N+](=O)[O-])cc2C1=Nc1cccc(CO)c1 | -7.38% (inactive) | –
S=c1[nH]nc(Nc2ccccc2)s1 | 1.28% (inactive) | –
CCC(C(=O)Nc1cccc(Cl)c1C)n1nc(-c2ccc(C)cc2)ccc1=O (stereo not given) | 19.3% (inactive) | –
CCNC(=O)Cn1nc(C)n2c(cc3c(OC)cccc32)c1=O | 18.2% (inactive) | –
Cc1ccccc1Nc1nc(N)nc(COC(=O)CCC(=O)c2ccc(F)cc2)n1 | 4.71% (inactive) | –
Cc1cc(Cl)ccc1NC(=O)Cc1ccc(NC(=O)N2CCCCc3ccccc32)cc1 | 0% (inactive) | –
COc1cc(NC(=O)c2nn(-c3ccc(C)cc3)c(=O)c3c2c2ccccc2n3C)cc(OC)c1OC | 20.5% (inactive) | –
CCCN(CCC)CCCNC(=O)Cn1cc2c(n1)-c1c(oc(C(=O)N3CCCC3)c1C)CC2 | 16.9% (inactive) | –
